# Results taken from PubChem BioAssay (Tox21).
# Where “and” joins values, the source holds several entries; their conditions need not be identical. Identical values can stand only once. Inconclusive results are not listed. A call without a number means that no potency is given here. The source holds several records for some structures; these can differ, active in one and inactive in another. Calls of active or inactive are those of the source. Unless noted, calls follow the shape of the full dose curve.
# How the values were obtained:
# [1] = qHTS assay to identify small molecule agonists of the sonic hedgehog signaling (Shh) pathway (AID 1259368);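 also: NIH/3T3-derived 3T3Gli1-Luc cells carrying a stable Gli1-driven firefly luciferase reporter; series mostly up to about 92 µM; nearly all actives have a fitted effect of over 15% in size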
# Summary of the method: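 Cells of a mouse NIH/3T3 clone stably expressing luciferase under the Gli1 transcriptional response element are exposed to test chemicals for 24 hr at 37 C. Pathway activation is detected as a rise in luminescence.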
# [2] = qHTS assay to identify small molecule antagonists of the sonic hedgehog signaling (Shh) pathway (AID 1259369); also: nearly all actives have a fitted effect of over 45% in size; also: potency is read from the fitted curve at half-maximal effect
# Summary of the method: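 Cells are plated and held 4hr at 37 C, compounds (DMSO) are pinned in, conditioned medium is added to stimulate the pathway, and after 24hr luciferase reagent is added for 30min before luminescence is read.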
# [3] = target: Estrogen receptor beta (Homo sapiens) (UniProt Q92731); assay: qHTS assay to identify small molecule agonists of the estrogen receptor beta (ER-beta) signaling pathway (AID 1259377; active = well fitted activation curve with a large enough effect in the signal ratio in the repeat runs, not every such curve was filed as active; the % refers to the signal ratio)
# Summary of the method: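 Read-out: beta-lactamase FRET fluorescence. Cell line: ER-beta-UAS-bla HEK293T in 2% charcoal-stripped FBS. Exposure: 16 hr at 37C. Substrate step: 2 h at room temperature.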
# [4] = target: Estrogen receptor beta (Homo sapiens) (UniProt Q92731); assay: qHTS assay to identify small molecule antagonists of the estrogen receptor beta (ER-beta) signaling pathway (AID 1259378; active = well fitted inhibition curve with a large enough effect in the signal ratio in the repeat runs, not every such curve was filed as active; the % refers to the signal ratio)
# Summary of the method: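 Antagonist mode: compounds added to beta-lactamase reporter HEK293T ER-beta-UAS cells stimulated with E2 (1nM final), 16 hr at 37C. LiveBLAzer B/G FRET substrate, 2 hours room temperature, fluorescence read-out.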
# [5] = qHTS assay to identify small molecule agonists of the estrogen receptor beta (ER-beta) signaling pathway - cell viability counter screen (AID 1259380; active = well fitted curve in the direction sought with a large enough effect in the repeat runs; an effect the other way counts as inactive or inconclusive; also: nearly all actives have a fitted effect of over 30% in size; also: potency is read from the fitted curve at half-maximal effect)
# Summary of the method: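 Cytotoxicity is measured in parallel with the reporter screen: after 16 hr compound exposure at 37C and a 2 hr LiveBLAzer step, CellTiter-Glo is added to the same ER-beta-UAS-bla HEK293T wells and luminescence read after 30 min.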
# [6] = qHTS assay to identify small molecule antagonists of the estrogen receptor beta (ER-beta) signaling pathway - cell viability counter screen (AID 1259382; active = well fitted curve in the direction sought with a large enough effect in the repeat runs; an effect the other way counts as inactive or inconclusive; also: nearly all actives have a fitted effect of over 55% in size; also: potency is read from the fitted curve at half-maximal effect)
# Summary of the method: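 Cytotoxicity counter screen multiplexed with the beta-lactamase antagonist assay: GripTite HEK293T ER-beta-bla cells were treated 16 hr with test chemicals in the presence of 1nM 17-beta-estradiol, and viability was measured by CellTiter-Glo.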
# [7] = qHTS assay to identify small molecule agonists or antagonists of the thyroid stimulating hormone receptor (TSHR) signaling pathway - wild type cell line counter screen (AID 1259384)
# Summary of the method: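 Counter screen in untransfected Hek293: compounds (15-point titration, triplicate) plus phosphodiesterase inhibitor Ro20-1724 added after 18 h plating; 30 min RT. Intracellular cAMP via competitive d2/cryptate immunoassay, 1 h incubation.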
# [8] = qHTS assay to identify small molecule agonists of the androgen receptor (AR) signaling pathway in the presence of an antagonist - cell viability counter screen (AID 1259379; active = well fitted curve in the direction sought with a large enough effect in the repeat runs; an effect the other way counts as inactive or inconclusive; also: nearly all actives have a fitted effect of over 25% in size; also: potency is read from the fitted curve at half-maximal effect)
# Summary of the method: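 Cytotoxicity is assessed by CellTiter-Fluor in MDA-kb2 cells carrying an MMTV-driven luciferase reporter. Cells receive 3.0uM nilutamide plus compounds at 15 concentrations and incubate 16 hr at 37C without CO2 before fluorescence reading.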
# [9] = target: Androgen receptor (Homo sapiens) (UniProt P10275); assay: qHTS assay to identify small molecule agonists of the androgen receptor (AR) signaling pathway in the presence of an antagonist (AID 1259381); also: nearly all actives have a fitted effect of over 15% in size; also: potency is read from the fitted curve at half-maximal effect
# Summary of the method: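 Agonist-mode confirmation screen: human MDA-kb2 cells stably expressing luciferase under an MMTV promoter bearing AR and GR response elements, co-treated with 3.0uM nilutamide (final). Luminescence measured after 16hr compound incubation.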
# [10] = target: Estrogen receptor (Homo sapiens) (UniProt P03372); assay: qHTS assay to identify small molecule agonists of the estrogen receptor alpha (ER-alpha) signaling pathway in the presence of an antagonist (AID 1259383); also: top concentration of the series differs between compounds; nearly all actives have a fitted effect of over 15% in size
# Summary of the method: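 Agonist-mode confirmation in the presence of the ER antagonist ICI-182,780 at 10.0nM final. Breast-derived VM7Luc4E2 reporter cells were exposed to compounds for 22hr, and ERE-driven luciferase was quantified by luminescence.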
# Androgen receptor (Homo sapiens), sequence (P10275 whole entry, looked up): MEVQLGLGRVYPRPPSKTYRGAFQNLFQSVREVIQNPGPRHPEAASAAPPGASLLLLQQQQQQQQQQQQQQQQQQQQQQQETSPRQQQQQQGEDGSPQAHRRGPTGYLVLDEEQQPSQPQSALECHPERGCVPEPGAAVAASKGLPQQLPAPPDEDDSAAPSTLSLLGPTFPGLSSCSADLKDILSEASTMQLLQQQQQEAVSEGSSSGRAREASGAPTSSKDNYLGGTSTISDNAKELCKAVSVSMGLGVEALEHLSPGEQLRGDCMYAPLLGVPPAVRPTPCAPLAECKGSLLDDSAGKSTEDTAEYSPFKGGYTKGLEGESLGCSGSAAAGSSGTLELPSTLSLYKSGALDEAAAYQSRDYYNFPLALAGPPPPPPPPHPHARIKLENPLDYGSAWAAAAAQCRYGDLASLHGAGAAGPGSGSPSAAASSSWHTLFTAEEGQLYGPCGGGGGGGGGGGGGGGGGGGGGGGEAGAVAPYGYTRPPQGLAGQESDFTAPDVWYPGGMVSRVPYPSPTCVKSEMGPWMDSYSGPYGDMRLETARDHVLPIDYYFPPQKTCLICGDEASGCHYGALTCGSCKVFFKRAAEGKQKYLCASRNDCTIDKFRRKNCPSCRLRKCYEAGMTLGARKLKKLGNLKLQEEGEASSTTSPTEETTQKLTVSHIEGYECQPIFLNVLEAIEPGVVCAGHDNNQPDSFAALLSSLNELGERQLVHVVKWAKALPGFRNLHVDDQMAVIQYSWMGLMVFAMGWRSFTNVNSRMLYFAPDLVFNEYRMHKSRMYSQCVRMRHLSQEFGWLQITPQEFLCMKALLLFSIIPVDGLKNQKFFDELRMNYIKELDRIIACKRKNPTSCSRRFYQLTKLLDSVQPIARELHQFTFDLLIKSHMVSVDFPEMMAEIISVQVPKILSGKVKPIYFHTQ
# Estrogen receptor beta (Homo sapiens), sequence (Q92731 whole entry, looked up): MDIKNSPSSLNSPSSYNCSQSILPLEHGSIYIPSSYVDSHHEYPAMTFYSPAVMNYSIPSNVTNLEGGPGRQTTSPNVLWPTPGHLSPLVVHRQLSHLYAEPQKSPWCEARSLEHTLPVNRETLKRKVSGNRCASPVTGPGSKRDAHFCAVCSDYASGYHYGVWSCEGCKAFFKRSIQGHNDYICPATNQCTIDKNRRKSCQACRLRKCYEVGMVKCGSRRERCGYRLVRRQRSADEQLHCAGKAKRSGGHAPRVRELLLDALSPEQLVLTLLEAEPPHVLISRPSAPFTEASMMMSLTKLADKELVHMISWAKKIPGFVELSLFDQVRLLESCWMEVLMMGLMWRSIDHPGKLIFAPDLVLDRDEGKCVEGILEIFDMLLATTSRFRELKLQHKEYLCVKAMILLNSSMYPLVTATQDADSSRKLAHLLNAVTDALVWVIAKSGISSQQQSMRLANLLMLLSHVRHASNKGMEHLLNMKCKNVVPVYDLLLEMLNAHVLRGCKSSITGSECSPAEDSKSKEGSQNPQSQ
# Estrogen receptor (Homo sapiens), sequence (P03372 whole entry, looked up): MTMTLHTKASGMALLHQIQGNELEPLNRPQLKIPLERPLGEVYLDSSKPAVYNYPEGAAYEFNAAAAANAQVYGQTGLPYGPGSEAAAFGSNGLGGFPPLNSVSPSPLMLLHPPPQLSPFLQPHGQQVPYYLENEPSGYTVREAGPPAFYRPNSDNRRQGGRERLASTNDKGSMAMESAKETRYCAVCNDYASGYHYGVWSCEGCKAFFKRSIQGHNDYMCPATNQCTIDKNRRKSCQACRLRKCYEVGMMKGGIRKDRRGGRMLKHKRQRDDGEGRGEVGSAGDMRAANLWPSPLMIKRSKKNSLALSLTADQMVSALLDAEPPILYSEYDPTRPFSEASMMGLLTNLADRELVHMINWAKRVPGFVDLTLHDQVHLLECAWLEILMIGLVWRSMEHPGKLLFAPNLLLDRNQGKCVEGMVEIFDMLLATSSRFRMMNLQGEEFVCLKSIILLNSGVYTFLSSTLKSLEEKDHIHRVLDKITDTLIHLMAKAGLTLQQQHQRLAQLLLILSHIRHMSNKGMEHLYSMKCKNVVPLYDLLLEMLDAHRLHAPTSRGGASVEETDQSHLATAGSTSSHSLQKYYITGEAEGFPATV
Compound,outcome [1],Potency [2],outcome [3],outcome [4],Potency [5],Potency [6],outcome [7],Potency [8],Potency [9],Potency [10]
N=C(N)c1ccccc1,inactive,inactive,inactive,inactive,inactive,inactive,inactive,,,
Oc1ccc(C2CNCCc3c2cc(O)c(O)c3Cl)cc1 (stereo not drawn),inactive,inactive,inactive,inactive,inactive,inactive,inactive,inactive,,
CC[N+](C)(C)c1cccc(O)c1,inactive,inactive,inactive,inactive,,inactive,inactive,inactive,,
CC(C)CNCC(C)C,inactive,inactive,inactive,inactive,,inactive,inactive,inactive,,
Cc1cnc(NS(=O)(=O)c2ccc(N)cc2)nc1,inactive,inactive,inactive,inactive,,inactive,inactive,inactive,inactive,inactive
CC(C)c1cc2c(cc1S(=O)(=O)O)[C@@]1(C)CCC[C@@](C)(C(=O)O)[C@@H]1CC2,inactive,inactive,inactive,inactive,inactive,inactive,inactive,inactive,,
COc1nc(N)nc2c1ncn2[C@@H]1O[C@H](CO)[C@@H](O)[C@@H]1O,inactive,inactive,inactive,inactive,inactive,inactive,inactive,inactive,,
O=C(CCCN1CCN(c2ccccn2)CC1)c1ccc(F)cc1,inactive,inactive,inactive,inactive,,inactive,inactive,inactive,,
CCC(C)C1CCCCC1=O (stereo not drawn),inactive,inactive,inactive,inactive,,inactive,inactive,inactive,,
N=c1nc(N2CCCCC2)cc(N)n1O,inactive,inactive,inactive,inactive,inactive,inactive,inactive,,,inactive
O=C(O)COc1nn(Cc2ccccc2)c2ccccc12,inactive,inactive,inactive,inactive,,inactive,inactive,inactive,33.5 µM (active),inactive
CCCCOCCOCCOCc1cc2c(cc1CCC)OCO2,inactive,1.39 µM (active) and 2.66 µM (active),inactive,inactive,,inactive,inactive,inactive,inactive,
CC(C(=O)O)c1ccc(CC2CCCC2=O)cc1 (stereo not drawn),inactive,inactive,inactive,inactive,inactive,inactive,inactive,inactive,,
CC(=O)CC(C)(C)C1CCCCC1,inactive,inactive,inactive,inactive,inactive,inactive,,,,inactive
CC(C)(C)c1nnc(NS(=O)(=O)c2ccccc2)s1,inactive,inactive,inactive,inactive,inactive,inactive,inactive,inactive,,
CCN(CC)CCNC(=O)c1cc(S(C)(=O)=O)ccc1OC,inactive,inactive,inactive,inactive,,inactive,,inactive,,inactive

Compound,outcome [1],Potency [2],outcome [3],outcome [4],Potency [5],Potency [6],outcome [7],Potency [8],Potency [9],Potency [10]
FC1(F)C(F)(F)C(F)(F)C2(F)C(F)(F)C(F)(F)C(F)(F)C(F)(F)C2(F)C1(F)F (stereo not drawn),inactive,inactive,inactive,inactive,,inactive,inactive,inactive,inactive,
O=C(O)CCCc1ccccc1,inactive,inactive,inactive,,inactive,inactive,inactive,inactive,,
Nc1nc2c(ncn2COC(CO)CO)c(=O)[nH]1,inactive,inactive,inactive,inactive,,inactive,inactive,,,inactive
O=c1cc(-c2ccccc2)oc2ccccc12,inactive,15.3 µM (active),,,inactive,inactive,,inactive,inactive and 4.3 µM (active),
CC(=O)OCC(=O)[C@@]1(O)CCC2C3CCC4=CC(=O)CC[C@]4(C)C3[C@@H](O)C[C@@]21C (stereo partly drawn),inactive,inactive,inactive,inactive,inactive,inactive,inactive,,,
N=C(N)c1ccc2cc(OC(=O)c3ccc(N=C(N)N)cc3)ccc2c1,inactive,inactive,,,inactive,inactive,,inactive,inactive,inactive
NC(=O)COCCN1CCN(C(c2ccccc2)c2ccc(Cl)cc2)CC1 (stereo not drawn),inactive,inactive,,,inactive,inactive,inactive,inactive,inactive,inactive
C/C=C(\C)C#N,inactive,inactive,,inactive,inactive,inactive,inactive,inactive,,inactive
CN(C)CCCN1c2ccccc2CCc2ccc(Cl)cc21,inactive,15.4 µM (active) and 11.9 µM (active),,,24.3 µM (active) and 21.1 µM (active),24.3 µM (active) and 18.8 µM (active),,48.6 µM (active) and 33.5 µM (active),,
CCN1CCC[C@H]1CNC(=O)c1c(O)c(Cl)cc(Cl)c1OC,inactive,inactive,inactive,inactive,inactive,inactive,inactive,,,
COCCc1ccc(OCC(O)CNC(C)C)cc1 (stereo not drawn),inactive,inactive,inactive,inactive,inactive,inactive,inactive,,,
NCCc1cnc[nH]1,inactive,inactive,inactive,inactive,,inactive,inactive,,,
C=COCC1CCC(CO)CC1 (stereo not drawn),inactive,inactive,,,inactive,inactive,,inactive,,
Cc1c(O)cccc1O,inactive,14 µM (active),,,inactive,inactive,,inactive,,
Brc1c(NC2=NCCN2)ccc2nccnc12,inactive,inactive,,inactive,,inactive,,inactive,,
CCc1ccc(O)c(OC)c1,inactive,inactive,,inactive,inactive,inactive,inactive,inactive,,
